NTMT1 inhibitor: inhibitors of human N-terminal methyltransferase NTMT1 | NTMT1 MTase-Glo SAH luminescence, purified enzyme | Potency, µM (highest dose often 114 µM), actives largely listed as inhibitors | actives 2.5% (n = 59,000) | AID 1645870; also: nearly all actives have a fitted effect of over 65% in size
Target sequence (Q9BV86 whole entry, looked up): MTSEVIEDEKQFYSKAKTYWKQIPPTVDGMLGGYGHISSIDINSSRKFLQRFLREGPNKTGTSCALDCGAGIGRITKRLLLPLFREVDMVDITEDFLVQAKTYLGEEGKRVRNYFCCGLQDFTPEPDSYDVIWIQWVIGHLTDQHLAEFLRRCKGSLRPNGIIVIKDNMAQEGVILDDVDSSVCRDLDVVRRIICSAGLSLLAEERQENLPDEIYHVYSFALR
B2AR arrestin ag: agonists recruiting beta-arrestin to human beta2-adrenergic receptor; HTLA Tango cells, beta-arrestin recruitment, luciferase luminescence, 18 h; P07550; Potency, µM (titrated, usually from 46.1 µM), hits mostly activators; 44,000 tested, under 10 active
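First, Tango cells carrying beta2-AR and beta-arrestin fusions received compound up to 46 microM. After 18 hr at 37 degrees C, luciferase substrate was added for 15 minutes, then luminescence gave %Activity for curve fitting.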
GALK inh: GALK (human) enzyme inhibition; recombinant GALK, Kinase-Glo ATP luminescence, 1 h; Potency, µM (highest dose often 57.5 µM), actives largely listed as inhibitors; P51570; 44,000 tested, under 10 active; AID 1347072
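Compounds were pinned into ATP buffer, then GALK-galactose mix was added (final 5 nM enzyme, 35 uM ATP, 100 uM galactose, pH 8.0). After 1 h at room temperature, Kinase-Glo Plus was added and luminescence read.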
GALC G270D act: enhancers of human galactocerebrosidase G270D mutant activity in cells | 145M-Twi-hGALC-G270D cells (Twitcher mouse brain line with human GALC G270D), HMU-beta-Gal fluorescence, 48 h | Potency, µM (titrated, usually from 57.5 µM), usual class: activators | actives 0.1% (n = 45,000) | P54803; also: nearly all actives have a fitted effect of over 65% in size
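Fluorogenic HMU-b-Gal hydrolysis (0.1 mM final, pH 5.2 citrate-phosphate with 1 mg/mL sodium taurocholate; carbonate stop buffer) measures mutant GALC activity after compound treatment of live 145M-Twi Twitcher brain cells stably carrying human GALC-G270D, with wild-type GALC line alongside; activation sought.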
GPR32 ag: GPR32 (DRV1) agonism, beta-arrestin recruitment; O75388; CHO-K1 GPR32 beta-arrestin PathHunter luminescence, 90 min; zero percent set by DMSO-only wells; activation, % at 76.9 µM; actives 2.5% (n = 48,000); AID 1346428;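 active = activation of at least 60% and not above a set upper limit, about 1 call in 100 departs from these limits; inconclusive = activation of 40% to 60%, or above that upper limit; inactive = activation under 40%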
Target sequence (O75388 whole entry, looked up): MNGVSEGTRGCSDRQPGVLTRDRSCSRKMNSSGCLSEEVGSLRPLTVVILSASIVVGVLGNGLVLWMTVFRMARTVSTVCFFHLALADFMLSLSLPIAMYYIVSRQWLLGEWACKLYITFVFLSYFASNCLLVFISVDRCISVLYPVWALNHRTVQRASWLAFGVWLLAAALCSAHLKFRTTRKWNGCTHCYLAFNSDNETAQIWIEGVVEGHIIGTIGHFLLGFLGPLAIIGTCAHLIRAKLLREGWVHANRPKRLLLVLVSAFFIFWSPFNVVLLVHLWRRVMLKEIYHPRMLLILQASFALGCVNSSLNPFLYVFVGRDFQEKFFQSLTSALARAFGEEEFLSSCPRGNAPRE
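PathHunter beta-arrestin recruitment in CHO-K1 cells stably expressing ProLink-tagged GPR32. Cells were exposed to compound for 90 min at 37 C, then chemiluminescence was read after 1 h detection at ambient temperature; DMSO served as basal control.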
Numbers stand for hits; - = inactive; ? = inconclusive; . = no result given; ! = repeats disagree. Rows were chosen to be rich in hits. Some 3.6% of all compounds tested hit in one or more screens of this group. Unless noted, calls follow the shape of the dose curve; as a rule, active = well fitted curve in the direction sought with a large enough effect; inconclusive = small, poorly fitted or top-dose-only effect, or another doubt; inactive = no such curve, though single readings can be large; an effect the other way counts as inactive or inconclusive.

SMILES	NTMT1 inhibitor	B2AR arrestin ag	GALK inh	GALC G270D act	GPR32 ag
COc1ccccc1N1CCN(S(=O)(=O)c2ccc(-c3ccno3)cc2OC)CC1	89µM	-	-	-	-
COc1cccc(CCC(=O)NCCc2nc3ccccc3n2CCOc2ccc(C)cc2)c1	-	.	.	.	.
COc1ccc(CCN(C)CCCOc2nsc(-c3ccccc3)n2)cc1OC	-	.	.	.	.
O=c1onc2n1-c1cc(Br)ccc1OC2	.	.	.	.	65
COc1cc(C2NC(=O)c3c(sc4c3CCN(C)C4)N2)cc(Br)c1OC(=O)c1ccc(C)cc1 (stereo not given)	-	-	-	22.4µM	-
CCOc1ccccc1NC(=O)c1c(NCc2ccc(C)o2)sc2c1CCCCC2	25µM	-	-	-	-
Cc1ccc(C2C=C(c3ccc(Cl)cc3)Nc3nc(NS(=O)(=O)c4ccccc4)nn32)cc1 (stereo not given)	-	-	-	-	73.0
Cc1ccc(C2C=C(c3ccccc3)Nc3nc(NS(=O)(=O)c4ccc(C)cc4)nn32)cc1 (stereo not given)	-	-	-	-	93.9
CCN(CC)C(=O)Cc1csc(NS(=O)(=O)c2cccc(Cl)c2C)n1	-	.	.	.	.
CCNC(=O)Nc1ccc(-c2nc3c(c(N4CCOC[C@@H]4C)n2)CCN(C2COC2)C3)cc1	-	.	.	.	.
CC(C)c1c(-c2ccccc2)nc2c(C#N)c[nH]n2c1=O	-	.	.	.	.
COc1cc(C(=O)NC(N)=Nc2ccc(C)c(NC(=O)c3ccc(-c4ccccc4)cc3)c2)cc(OC)c1OC	-	.	.	.	.
C/C(=C(/OCCOc1ccc(Cl)cc1)c1ccc(Cl)cc1Cl)n1ccnc1	-	.	.	-	-
COc1ccc(Nc2cc(C(=O)NCc3ccccc3)c3ccccc3n2)c(OC)c1	-	-	-	-	-
Cc1cccc(C(=O)Nc2ccc3oc(-c4ccncc4)nc3c2)c1	?	-	-	-	72
CCCOc1ccc(/C=C/C(=O)Nc2sc(C)c(C)c2C(=O)OCC)cc1OC	79µM	-	-	-	-
O=C(O)c1sc2c(c1-c1nc3ccccc3s1)CCNC2	-	.	.	.	.
O=C(CN(Cc1cccc2ccccc12)C1CC1)Nc1ccc(N2CCOCC2)cc1	-	.	.	.	.
COC(=O)C1=C(c2ccccc2)c2ccccc2S(=O)(=O)N1CC(=O)Nc1cccc(C(C)=O)c1	79µM	-	-	-	-
Fc1ccc(-c2nc(-c3ccncc3)nc3ccccc23)cc1F	-	.	.	.	.
Cc1ccc(CNc2c(C)c(C)nc3nncn23)cc1	-	-	-	-	?
C=CC(=O)Nc1cccc(Nc2nc(Nc3ccccc3)ncc2C)c1	45µM	.	.	.	.
COc1cc2ncnc(Nc3ccc(O)c(Br)c3)c2cc1OC	40µM	.	.	.	.
CC(=O)N1CCN(c2ccc(OC[C@H]3CO[C@](Cn4ccnc4)(c4ccc(Cl)cc4Cl)O3)cc2)CC1	22µM!	.	.	.	-
COc1cc(-c2ccno2)ccc1S(=O)(=O)N1CCN(c2ccccc2)CC1	-	-	-	-	-
SMILES	NTMT1 inhibitor	B2AR arrestin ag	GALK inh	GALC G270D act	GPR32 ag
Cc1cc(C)c2sc(N3CCN(C(=O)C4CC4)CC3)nc2c1	79µM	-	-	-	-
Cc1ccccc1-n1c([C@H](C)Nc2nc(N)nc3nc[nH]c23)nc2cccc(C)c2c1=O	-	.	.	.	.
COc1cc(N2CCN(C)CC2)ccc1Nc1nc(N)c(C(=O)c2c(Cl)cccc2Cl)s1	-	.	.	.	.
CCCCCCCCCCCCCCCCC(C(=O)O)C(O)(CC(=O)O)C(=O)O (stereo not given)	3.55µM	.	.	-	-
O=C(Nc1nc(-c2ccccc2)cs1)c1ccccc1S(=O)(=O)Nc1nccs1	-	.	.	.	.
C[C@@H](O)[C@@H]1NC(=O)[C@H](CCCCN)NC(=O)[C@@H](Cc2c[nH]c3ccccc23)NC(=O)[C@H](Cc2ccccc2)NC(=O)[C@@H](NC(=O)[C@H](N)Cc2ccccc2)CSSC[C@@H](C(=O)N[C@H](CO)[C@@H](C)O)NC1=O	-	.	.	.	.
O=S(=O)(O)c1cc(I)c(O)c2ncccc12	?	.	.	-	105
COc1cccc(C(=O)Nc2nc(-c3nnn(-c4ccccc4C(F)(F)F)c3C)ns2)c1	-	-	-	-	91
CN(C)c1ccc2nc3ccc(=[N+](C)C)cc-3sc2c1	32µM	.	.	-	-
CCc1nnc2c(Nc3ccc(N(CC)CC)cc3C)nc3ccccc3n12	89.1µM	-	-	-	-
N#Cc1cc(NC(=O)Nc2nnc(-c3ccncc3)s2)ccc1Cl	-	.	.	.	.
C=C1C(=O)O[C@H]2C[C@H](C)C(/C=C/C(C)=O)=CC[C@H]12	-	.	.	.	.
CC1(C)C(=O)C(C)(C)c2cc(C(=O)Nc3ccc(C(=O)O)cc3)ccc21	-	.	.	.	.
Cc1ccc(NC(=O)Nc2ccc3nc(N4CCN(C)CC4)cc(C)c3c2)cc1F	-	-	-	-	94
Cc1ccccc1N1CC(c2nc3ccccc3n2CCC2CCCCC2)CC1=O (stereo not given)	?	-	-	-	-
CCCCCCCC/C=C/C(=O)O	-	.	.	-	-
Cc1ccccc1C(=O)Nc1c(C)nc(Nc2ccccc2)nc1Nc1ccccc1	-	-	-	-	-
CCOC(=O)N1CCC(n2c(=O)[nH]c3cc(Cl)ccc32)CC1	-	.	.	-	72.2
COc1ccc(Nc2cc(C(=O)NCCCN(C)Cc3ccccc3)c3ccccc3n2)c(OC)c1	?	-	-	-	65
CCc1ccc(CN2CCc3nc(Nc4ccc5c(c4)OCCO5)ncc3C2)cc1	89µM	-	-	-	-
Cc1ccc(F)c(NC(=O)Nc2ccc3snnc3c2)c1	-	-	-	-	68.1
COc1ccc(C2Nc3ccccc3C(=O)N2Cc2ccccc2OC)cc1COc1c(C)cc(NC(C)=O)cc1C (stereo not given)	-	.	.	.	.
O=C(NCCc1csc(-c2ccc(F)cc2)n1)c1c(F)cccc1Cl	-	-	-	-	-
COc1ccc(Nc2cc(C(=O)NCCCN(C)Cc3ccccc3)c3ccccc3n2)cc1	-	-	-	-	-
Cc1cccc(-c2nc3c4ccccc4n(CC(=O)Nc4cccc(F)c4)c(=O)n3n2)c1	-	-	-	-	76
SMILES	NTMT1 inhibitor	B2AR arrestin ag	GALK inh	GALC G270D act	GPR32 ag
Cc1csc(CNc2ncnc3ccc(-c4ccco4)cc23)c1	-	.	.	.	.
OC[C@H]1O[C@@H](n2cnc3c(=S)nc[nH]c32)[C@H](O)[C@@H]1O	5.6µM	.	.	-	-
Cc1cc(N2CCCCC2)nc2ccc(NC(=O)c3ccc(F)cc3)cc12	-	-	-	-	105
NCCS	32µM	.	.	-	-
Cc1cc(N[S+](=O)([O-])c2ccc(NC(=O)Cc3cccc(Cl)c3Cl)cc2)no1	-	.	.	.	.
Cc1ccc(C(Nc2ccccn2)c2ccc3cccnc3c2O)cc1 (stereo not given)	-	-	-	-	?
COc1cc2ncnc(Nc3ccc(O)cc3)c2cc1OC	-	.	.	.	.

Screening data (PubChem)
